In the supplement of paper PMC10849652:
Targets with a hit are over-represented here; the source holds about 7,900 in all. About 0.6% of all pairs of compound and target were hits. Values without a mark were called inactive.

Columns and labels:
Assay in all cases: log2 fold change, soluble protein after heating vs DMSO (PISA); higher = thermal stabilisation; K562 cells, 10 uM, 30 min; active = over 0.2 and 3.5 SD of the protein, either way, in both replicates (recomputed)
[1] = compound: CC1=C(C=C(C=C1)NC(=O)C2=CC(=CC=C2)C(C)(C)C#N)NC3=CC4=C(C=C3)N=CN(C4=O)C
Method in brief: (§1)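 Aliquots of K562 cells (2×10^6 cells/mL) treated with 10 μM compound for 30 min were heated for 3 min over 48°C-58°C. After pooling and extraction in PBS with 0.5% NP-40 at 4°C, soluble protein from a 21,000xg, 90 min spin was quantified by TMTpro 16plex LC-MS/MS with channel sums equalised. Thermal stability is expressed against control samples, from duplicates, as a log2 fold change.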

[2] = compound: CC1=C(C=C(C=C1)NC(=O)C2=CC(=CC=C2)N(C)C)NC(=O)C3=CC=C(C=C3)O
Method in brief: as §1

[3] = compound: CC1=CC=C(C=C1)SC2=C3C=C(SC3=CN=C2)C(=O)N
Method in brief: as §1

[4] = compound: CC1=NC(=CC=C1)C2=C(N=C(N2)C(C)(C)C)C3=CC4=NC=CN=C4C=C3
Method in brief: as §1

[5] = compound: CCCCN(Cc1ccc(C(=O)NO)cc1)C(=O)Nc1ccccc1 [Nexturastat A]
Method in brief: as §1

[6] = compound: CCCS(=O)(=O)Nc1ccc(F)c(C(=O)c2c[nH]c3ncc(-c4ccc(Cl)cc4)cc23)c1F [vemurafenib]
Method in brief: as §1

[7] = compound: CCCS(=O)(=O)Nc1ccc(F)c(C(=O)c2c[nH]c3ncc(Cl)cc23)c1F
Method in brief: as §1

[8] = compound: CCCc1cc(C)[nH]c(=O)c1CNC(=O)c1cc(-c2ccnc(N3CCN(C)CC3)c2)cc2c1cnn2C(C)C
Method in brief: as §1

[9] = compound: CCN(CC)Cc1ccc2cc(COC(=O)Nc3ccc(C(=O)NO)cc3)ccc2c1 [givinostat]
Method in brief: as §1

[10] = compound: CCN(CCCOc1ccc2c(Nc3cc(CC(=O)Nc4cccc(F)c4)[nH]n3)ncnc2c1)CCOP(=O)(O)O [barasertib]
Method in brief: as §1

[11] = compound: CC[C@@H]1C(=O)N(C)c2cnc(Nc3ccc(C(=O)NC4CCN(C)CC4)cc3OC)nc2N1C1CCCC1
Method in brief: as §1

[12] = compound: CC[C@@H]1C(=O)N(C)c2cnc(Nc3ccc(C(=O)N[C@H]4CC[C@H](N5CCN(CC6CC6)CC5)CC4)cc3OC)nc2N1C(C)C [volasertib]
Method in brief: as §1

[13] = compound: CC[C@H](C)N1C=C(C2=C(C=C(C=C21)C3=CN=C(C=C3)N4CCNCC4)C(=O)NCC5=C(C=C(NC5=O)C)C)C
Method in brief: as §1

[14] = compound: CC[C@H](C)[C@@H](C(=O)N[C@@H]([C@@H](C)O)C(=O)N[C@@H](CC(C)C)C(=O)[C@]1(CO1)C)NC(=O)[C@H]([C@@H](C)CC)N(C)C(=O)C [epoxomicin]
Method in brief: as §1

[15] = compound: CCn1c(C(=O)N(C2CC2)C2CC2)cc2c3c(ncn3C)c(Nc3cc(C)n(C)n3)nc21
Method in brief: as §1

[16] = compound: CCn1cc(-c2ccnc3[nH]c(-c4cccc(CN(C)C)c4)cc23)c(-c2ccc(NC(=O)N(C)C)cc2)n1
Method in brief: as §1

[17] = compound: CN(C)CC(=O)Nc1ccc2[nH]c(=O)c3ccccc3c2c1
Method in brief: as §1

[18] = compound: CN(CCOC1=CC=C(C=C1)C[C@H]2C(=O)NC(=O)S2)C3=CC=CC=N3 (racemic) [rosiglitazone]
Method in brief: as §1

[19] = compound: CN1C2=C(C3=C1C(=O)N(N=C3)CC4=CC(=CC=C4)N)SC(=C2)S(=O)C
Method in brief: as §1

[20] = compound: CN1CCC(CNc2ccc3ncc(-c4cccc(OC(F)(F)F)c4)n3n2)CC1
Method in brief: as §1

UniProt P78356, sequence (P78356 whole entry, looked up): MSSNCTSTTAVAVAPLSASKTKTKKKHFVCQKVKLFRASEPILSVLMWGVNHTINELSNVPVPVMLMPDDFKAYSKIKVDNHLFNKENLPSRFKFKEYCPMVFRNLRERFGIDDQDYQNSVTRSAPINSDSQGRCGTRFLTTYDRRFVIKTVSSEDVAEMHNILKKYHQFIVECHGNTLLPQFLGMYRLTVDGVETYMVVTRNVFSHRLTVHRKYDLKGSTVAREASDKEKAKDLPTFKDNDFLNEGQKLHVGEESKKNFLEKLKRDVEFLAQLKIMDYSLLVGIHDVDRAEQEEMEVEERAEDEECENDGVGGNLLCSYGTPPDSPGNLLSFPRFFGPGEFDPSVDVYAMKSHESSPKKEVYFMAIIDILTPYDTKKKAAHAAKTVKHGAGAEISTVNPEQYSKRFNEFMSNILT
UniProt Q9UBV8, sequence (Q9UBV8 whole entry, looked up): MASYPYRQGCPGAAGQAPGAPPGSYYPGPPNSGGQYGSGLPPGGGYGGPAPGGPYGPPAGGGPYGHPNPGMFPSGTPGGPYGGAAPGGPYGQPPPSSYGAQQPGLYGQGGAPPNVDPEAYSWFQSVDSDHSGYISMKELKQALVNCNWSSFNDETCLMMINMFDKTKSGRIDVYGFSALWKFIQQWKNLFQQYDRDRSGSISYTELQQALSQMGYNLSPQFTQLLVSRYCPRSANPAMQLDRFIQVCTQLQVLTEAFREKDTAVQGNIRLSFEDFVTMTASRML
UniProt Q5MIZ7, sequence (Q5MIZ7 whole entry, looked up): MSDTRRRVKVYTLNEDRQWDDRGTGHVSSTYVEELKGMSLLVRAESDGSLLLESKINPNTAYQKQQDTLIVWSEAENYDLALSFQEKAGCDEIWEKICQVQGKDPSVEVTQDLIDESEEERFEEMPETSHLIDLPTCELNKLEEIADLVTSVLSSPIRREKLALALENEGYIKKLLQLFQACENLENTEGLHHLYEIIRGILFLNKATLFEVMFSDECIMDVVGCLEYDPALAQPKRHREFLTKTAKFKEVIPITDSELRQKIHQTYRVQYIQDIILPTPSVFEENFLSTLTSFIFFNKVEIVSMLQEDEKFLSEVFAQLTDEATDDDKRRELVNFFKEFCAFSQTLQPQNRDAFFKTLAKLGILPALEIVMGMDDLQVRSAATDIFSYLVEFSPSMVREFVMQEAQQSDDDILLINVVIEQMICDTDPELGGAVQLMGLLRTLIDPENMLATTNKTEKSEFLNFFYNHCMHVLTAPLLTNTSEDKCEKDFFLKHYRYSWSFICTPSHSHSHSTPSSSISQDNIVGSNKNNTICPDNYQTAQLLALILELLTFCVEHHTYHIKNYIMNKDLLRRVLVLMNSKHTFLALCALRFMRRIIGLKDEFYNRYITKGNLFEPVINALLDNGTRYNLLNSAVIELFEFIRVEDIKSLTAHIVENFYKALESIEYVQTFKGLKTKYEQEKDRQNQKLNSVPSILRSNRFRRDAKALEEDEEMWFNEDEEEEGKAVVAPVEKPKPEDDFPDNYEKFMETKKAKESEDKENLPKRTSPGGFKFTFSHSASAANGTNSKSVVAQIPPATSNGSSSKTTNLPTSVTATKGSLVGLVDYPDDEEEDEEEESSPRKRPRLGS
UniProt P19174, sequence (P19174 whole entry, looked up): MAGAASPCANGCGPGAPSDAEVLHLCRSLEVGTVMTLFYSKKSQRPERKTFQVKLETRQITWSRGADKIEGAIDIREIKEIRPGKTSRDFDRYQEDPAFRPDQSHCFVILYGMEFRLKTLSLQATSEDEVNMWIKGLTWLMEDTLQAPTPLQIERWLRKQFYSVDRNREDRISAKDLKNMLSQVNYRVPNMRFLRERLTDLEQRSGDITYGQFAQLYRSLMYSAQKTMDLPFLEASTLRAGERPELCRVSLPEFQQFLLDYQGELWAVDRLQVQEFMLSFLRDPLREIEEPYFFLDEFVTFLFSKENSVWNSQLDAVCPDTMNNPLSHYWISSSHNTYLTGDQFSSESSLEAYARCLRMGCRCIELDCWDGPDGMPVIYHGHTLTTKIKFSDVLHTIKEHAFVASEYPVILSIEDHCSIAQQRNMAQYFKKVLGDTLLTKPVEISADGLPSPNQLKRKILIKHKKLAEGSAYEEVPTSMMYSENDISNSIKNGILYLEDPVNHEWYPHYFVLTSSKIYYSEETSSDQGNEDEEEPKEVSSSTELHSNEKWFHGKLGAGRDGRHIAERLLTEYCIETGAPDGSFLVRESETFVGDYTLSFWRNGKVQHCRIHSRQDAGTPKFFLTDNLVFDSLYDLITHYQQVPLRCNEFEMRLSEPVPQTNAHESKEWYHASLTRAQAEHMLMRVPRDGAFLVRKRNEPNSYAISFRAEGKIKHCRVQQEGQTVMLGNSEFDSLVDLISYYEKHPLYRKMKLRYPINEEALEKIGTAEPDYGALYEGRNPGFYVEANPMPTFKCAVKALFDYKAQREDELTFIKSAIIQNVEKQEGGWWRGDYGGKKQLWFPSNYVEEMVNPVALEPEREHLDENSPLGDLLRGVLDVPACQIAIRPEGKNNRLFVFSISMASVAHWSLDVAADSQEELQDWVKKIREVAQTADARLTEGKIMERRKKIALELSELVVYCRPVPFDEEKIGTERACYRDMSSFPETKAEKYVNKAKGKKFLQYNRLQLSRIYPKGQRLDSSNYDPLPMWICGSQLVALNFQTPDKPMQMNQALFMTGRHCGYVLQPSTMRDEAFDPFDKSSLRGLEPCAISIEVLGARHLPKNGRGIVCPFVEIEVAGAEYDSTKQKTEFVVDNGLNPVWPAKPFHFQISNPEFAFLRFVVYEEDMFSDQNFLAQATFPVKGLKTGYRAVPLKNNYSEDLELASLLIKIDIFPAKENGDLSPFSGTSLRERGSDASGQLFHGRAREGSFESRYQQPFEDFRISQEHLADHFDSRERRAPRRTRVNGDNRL
UniProt Q13362, sequence (Q13362 whole entry, looked up): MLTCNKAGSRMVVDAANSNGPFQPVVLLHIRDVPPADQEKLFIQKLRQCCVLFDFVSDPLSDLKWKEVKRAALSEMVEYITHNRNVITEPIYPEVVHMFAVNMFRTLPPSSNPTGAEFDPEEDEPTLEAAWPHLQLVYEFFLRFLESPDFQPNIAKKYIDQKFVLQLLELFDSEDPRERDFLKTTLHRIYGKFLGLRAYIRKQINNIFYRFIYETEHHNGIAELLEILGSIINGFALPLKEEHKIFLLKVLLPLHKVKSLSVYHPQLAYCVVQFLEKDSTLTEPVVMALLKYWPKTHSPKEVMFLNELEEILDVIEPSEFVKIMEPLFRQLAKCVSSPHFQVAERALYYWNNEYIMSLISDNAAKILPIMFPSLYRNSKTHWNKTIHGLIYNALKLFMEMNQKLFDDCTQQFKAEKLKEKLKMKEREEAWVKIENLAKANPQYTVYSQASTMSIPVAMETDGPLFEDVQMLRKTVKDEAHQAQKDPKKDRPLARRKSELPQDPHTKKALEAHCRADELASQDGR
UniProt P62136, sequence (P62136 whole entry, looked up): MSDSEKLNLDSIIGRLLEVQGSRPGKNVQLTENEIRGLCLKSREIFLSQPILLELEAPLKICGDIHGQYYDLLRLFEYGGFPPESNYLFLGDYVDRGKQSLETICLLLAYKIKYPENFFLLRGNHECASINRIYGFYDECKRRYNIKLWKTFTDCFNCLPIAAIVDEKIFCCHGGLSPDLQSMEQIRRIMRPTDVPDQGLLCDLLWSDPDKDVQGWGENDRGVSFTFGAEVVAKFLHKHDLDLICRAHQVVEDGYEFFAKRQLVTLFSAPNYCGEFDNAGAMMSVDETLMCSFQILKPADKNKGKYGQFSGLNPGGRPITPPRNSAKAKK
UniProt Q9UKL6, sequence (Q9UKL6 whole entry, looked up): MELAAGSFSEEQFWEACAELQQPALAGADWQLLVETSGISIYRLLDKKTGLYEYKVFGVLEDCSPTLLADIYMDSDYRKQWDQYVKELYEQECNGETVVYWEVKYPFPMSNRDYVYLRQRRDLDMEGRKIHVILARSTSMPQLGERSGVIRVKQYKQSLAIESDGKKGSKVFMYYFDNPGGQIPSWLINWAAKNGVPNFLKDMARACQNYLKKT

Target	log2 fold change [1]	log2 fold change [2]	log2 fold change [3]	log2 fold change [4]	log2 fold change [5]	log2 fold change [6]	log2 fold change [7]	log2 fold change [8]	log2 fold change [9]	log2 fold change [10]	log2 fold change [11]	log2 fold change [12]	log2 fold change [13]	log2 fold change [14]	log2 fold change [15]	log2 fold change [16]	log2 fold change [17]	log2 fold change [18]	log2 fold change [19]	log2 fold change [20]
PPP4R3B (UniProt Q5MIZ7)	0.006	0.014	0.008	0.024	-0.063	0.017	0.009	-0.017	0.049	0.029	-0.052	-0.284 (active)	0.05	-0.011	-0.03	-0.074	-0.001	0.06	-0.074	-0.15
PPP1CA (UniProt P62136)	-0.024	-0.019	-0.071	0.164	-0.09	-0.023	-0.05	0	-0.009	0.035	-0.014	-0.061	0.003	0.02	0.011	-0.041	-0.033	0.015	-0.077	0.011
PRKACA (UniProt P17612)	-0.002	-0.008	-0.023	0.043	0.099	0.015	0.019	-0.019	0.006	-0.008	-0.028	-0.046	0.068	-0.072	-0.048	-0.058	0	0.033	-0.003	0.085
PLCG1 isoform 2 (UniProt P19174)	0.045	-0.011	0.039	-0.012	0.019	0.003	0.079	-0.019	-0.013	0.031	-0.031	-0.25	0.05	0.014	-0.097	-0.187	0.085	0.09	0.083	-0.412 (active)
PEF1 (UniProt Q9UBV8)	-0.011	-0.075	0.027	0.013	0.032	0.008	0.073	-0.045	0.022	0.122	-0.144	-0.329 (active)	0.035	0.101	0.045	0.002	-0.061	-0.022	-0.005	0.048
PPP2R5C isoform 4 (UniProt Q13362)	-0.016	0.004	0.014	-0.064	0.016	0.074	-0.004	-0.027	-0.001	0.057	-0.069	-0.127	0.042	0.19	0.018	-0.099	-0.048	0.052	-0.003	-0.11
PIP4K2B (UniProt P78356)	-0.055	-0.048	0.033	0.026	-0.088	0.045	0.02	0.039	-0.076	0.004	0.573 (active)	0.776 (active)	-0.089	0.015	-0.036	-0.054	0.029	0.005	0.172	0.231
PCTP (UniProt Q9UKL6)	-0.007	0.004	0.052	0.039	-0.003	0.005	0.066	0.026	-0.035	0.013	-0.017	-0.012	-0.067	0.039	-0.058	-0.055	-0.005	0.025	-0.011	-0.279 (active)
